# Hit rate of the full screen: of about 39,000 compounds, about 1,500 (3.8%) were called active. For the sample, actives were picked, then their nearest neighbours and some compounds at random.
# System: HSkMC (human skeletal muscle cells)
# Experiment: cytotoxicity call (relative viability < 0.9)
# Conditions: 10 µM
row,SMILES,cytotoxicity call
1,COc1ccc(NC(=O)N(C)C[C@@H]2Oc3ccc(NC(=O)CCCCCC(=O)Nc4ccccc4N)cc3CC(=O)N([C@H](C)CO)C[C@H]2C)cc1,inactive
2,COc1ccc(CN(C)C[C@@H]2OCCCC[C@@H](C)Oc3ccc(NS(=O)(=O)c4ccc(OC)cc4)cc3C(=O)N([C@H](C)CO)C[C@@H]2C)cc1,inactive
3,CCN1CCN(C2=C(NS(=O)(=O)c3ccc(Br)cc3)C(=O)c3ccccc3C2=O)CC1,inactive
4,COc1ccc(S(=O)(=O)N(C)C[C@H]2Oc3c(NC(=O)c4ccncc4)cccc3C(=O)N([C@@H](C)CO)C[C@H]2C)cc1,inactive
5,CCOC(=O)c1c(CN2CCN(c3ccccc3)CC2)n(C2CCCCC2)c2cc(Br)c(O)cc12,active
6,C[C@@H]1CN([C@H](C)CO)C(=O)c2cc(NC(=O)Nc3cccc4ccccc34)ccc2O[C@H]1CN(C)Cc1ccc(C(F)(F)F)cc1,inactive
7,COc1nc(N)nc2c1ncn2[C@@H]1O[C@H](CO)[C@@H](O)[C@@H]1O,inactive
8,CN1CCN(c2ccc(OC(F)(F)F)c(Nc3ncc4c(n3)-c3c(c(C(N)=O)nn3CCO)CC4)c2)CC1,active
9,C[C@@H]1CCCCO[C@@H](CN(C)Cc2ccccc2)[C@H](C)CN([C@@H](C)CO)C(=O)c2cc(NC(=O)C3CCCCC3)ccc2O1,inactive
10,O=C(O)c1ccc(O)c(O)c1O,inactive
11,C[C@@H]1CCCCO[C@H](CN(C)Cc2ccc3c(c2)OCO3)[C@@H](C)CN([C@@H](C)CO)C(=O)c2cc(NC(=O)Nc3ccc(C(F)(F)F)cc3)ccc2O1,active
12,CC(C)NC(=O)N(C)C[C@@H]1Oc2ccc(NS(=O)(=O)c3cn(C)cn3)cc2C(=O)N([C@H](C)CO)C[C@@H]1C,inactive
13,C[C@@H]1CN([C@@H](C)CO)C(=O)c2cc(NS(=O)(=O)c3cn(C)cn3)ccc2O[C@H]1CN(C)Cc1ccc(C(=O)O)cc1,inactive
14,C[C@@H]1CN([C@@H](C)CO)C(=O)c2cccc(NS(=O)(=O)c3ccc(Cl)cc3)c2O[C@H]1CN(C)C(=O)Nc1ccc(C(F)(F)F)cc1,inactive
15,COc1ccccc1C#Cc1ccc2c(c1)O[C@H](CN(C)Cc1cncnc1)[C@H](C)CN([C@H](C)CO)S2(=O)=O,inactive
16,COc1ccc(NC(=O)N(C)C[C@@H]2OCCCC[C@H](C)Oc3ccc(NC(=O)NC4CCCCC4)cc3C(=O)N([C@H](C)CO)C[C@@H]2C)cc1,inactive
17,Cc1cc(C(=O)Nc2cccc3c2O[C@@H](CN(C)Cc2ccc(Oc4ccccc4)cc2)[C@H](C)CN([C@H](C)CO)C3=O)n(C)n1,inactive
18,C[C@@H]1CN([C@@H](C)CO)C(=O)c2cc(NC(=O)c3ccccc3)ccc2O[C@@H](C)CCCCO[C@H]1CN(C)S(=O)(=O)c1cccs1,inactive
19,C[C@@H]1CCCCO[C@@H](CN(C)Cc2ccc(C(F)(F)F)cc2)[C@@H](C)CN([C@@H](C)CO)C(=O)c2cc(NC(=O)Nc3ccc4c(c3)OCO4)ccc2O1,inactive
20,Cc1ccc(-c2csc(-c3ccc(C(F)(F)F)cc3)n2)cc1,inactive
21,Cc1ccc(S(=O)(=O)Nc2cccc3c2O[C@H](CN(C)C(=O)Nc2cccc4ccccc24)[C@@H](C)CN([C@@H](C)CO)C3=O)cc1,active
22,CC(C)(O)c1ccccc1CC[C@@H](SCC1(CC(=O)O)CC1)c1cccc(/C=C/c2ccc3ccc(Cl)cc3n2)c1,active

row,SMILES,cytotoxicity call
1,C[C@@H]1CN([C@H](C)CO)C(=O)c2cc(NS(=O)(=O)c3ccc(Cl)cc3)ccc2O[C@@H]1CN(C)Cc1ccc(-c2ccccc2)cc1,active
2,CN(C)CCCCNC(=O)[C@H]1C[C@H]2C(=O)N3CCC[C@H]3C(=O)N2[C@H]1c1cccc(OCCO)c1,inactive
3,C[C@@H]1CN([C@@H](C)CO)C(=O)Cc2cc(NS(=O)(=O)c3ccc(Cl)cc3)ccc2O[C@@H]1CN(C)Cc1ccc(-c2ccccc2)cc1,inactive
4,COc1ccc(NC(=O)Nc2ccc3c(c2)C(=O)N([C@@H](C)CO)C[C@H](C)[C@H](CN(C)Cc2ccc4c(c2)OCO4)OCCCC[C@H](C)O3)cc1,active
5,O=C1c2ccccc2C(=O)c2c(NCCNCCO)ccc(NCCNCCO)c21,active
6,C=C1C(c2ccc(C)cc2)=CCc2cc(C)cc(C)c21,inactive
7,C[C@H](CO)N1C[C@H](C)[C@H](CN(C)C(=O)Nc2ccc(F)cc2)OCCCC[C@H](C)Oc2ccc(NS(=O)(=O)c3ccc(Cl)cc3)cc2C1=O,inactive
8,C[C@@H]1CN([C@H](C)CO)C(=O)Cc2cc(NS(=O)(=O)c3ccccc3)ccc2O[C@@H]1CN(C)Cc1ccc(C(=O)O)cc1,inactive
9,C[C@@H]1CCCCO[C@H](CN(C)S(=O)(=O)c2cccs2)[C@@H](C)CN([C@H](C)CO)C(=O)c2cc(NC(=O)C3CCCCC3)ccc2O1,inactive
10,c1ccc(CNc2nn[nH]n2)cc1,inactive
11,COCC#Cc1ccc2c(c1)O[C@@H](CN(C)S(=O)(=O)c1ccc(F)cc1)[C@@H](C)CN([C@@H](C)CO)S2(=O)=O,active
12,C[C@@H]1CN([C@@H](C)CO)C(=O)c2cccc(NC(=O)c3ccncc3)c2O[C@H]1CN(C)Cc1ccc(-c2ccccc2)cc1,inactive
13,C[C@@H]1CCCCO[C@@H](CN(C)C(=O)Nc2ccc(C(F)(F)F)cc2)[C@@H](C)CN([C@H](C)CO)C(=O)c2cc(NC(=O)c3ccccc3)ccc2O1,inactive
14,C[C@@H]1CN([C@@H](C)CO)C(=O)c2cc(NS(=O)(=O)c3cccs3)ccc2O[C@@H](C)CCCCO[C@H]1CN(C)C(=O)Nc1cccc2ccccc12,inactive
15,O=C1CCCNc2ccc(Cl)cc21,inactive
16,C[C@@H]1CCCCO[C@H](CN(C)C(=O)Cc2ccccc2)[C@@H](C)CN([C@H](C)CO)C(=O)c2cc(NC(=O)C3CCCCC3)ccc2O1,inactive
17,C=CC(=O)Nc1cccc(C)c1Nc1ncc2cc(-c3c(Cl)c(OC)cc(OC)c3Cl)ccc2n1,inactive
18,Cc1noc(C)c1S(=O)(=O)N(C)C[C@H]1Oc2ccc(NC(=O)Cc3cn(C)c4ccccc34)cc2CC(=O)N([C@H](C)CO)C[C@H]1C,inactive
19,O=C(N[C@H]1CC[C@@H](CC(=O)N2CCOCC2)O[C@@H]1CO)c1ccc2c(c1)OCO2,inactive
20,C[C@H](CO)N1C[C@H](C)[C@@H](CN(C)C(=O)Nc2cccc3ccccc23)Oc2c(NC(=O)Nc3ccc(F)cc3)cccc2C1=O,inactive
21,C[C@H]1CN([C@@H](C)CO)C(=O)Cc2cc(NC(=O)Nc3cccc4ccccc34)ccc2O[C@@H]1CN(C)CC1CCCCC1,active

# Source: the antibiotic and cytotoxicity screens of Wong et al. (2023)
